This note sets out measurements from PubChem BioAssay (NCATS).

Values joined by “and” are separate entries in the source; they are usually repeats but may differ in a detail not shown here. Equal values may be shown once. Records with an inconclusive call do not appear. Some compounds were tested as several samples or in several runs, with calls that do not always agree. Active and inactive are the calls of the source. Unless noted, the call rests on the fitted dose curve; in most records, active means well fitted curve in the direction sought with a large enough effect; inconclusive means small, poorly fitted or top-dose-only effect, or another doubt; inactive means no such curve, though single readings can be large; an effect the other way counts as inactive or inconclusive.

A short description of assay [1]: qHTS profiling of the MIPE4 collection as inhibitors of Plasmodium falciparum (DD2) proliferation (AID 743345; call rule not given here). The note with it: P. falciparum Dd2 in erythrocytes, SYBR Green DNA, 72 h; at 28.5 µM (top of the series) unless noted. The essentials: (§1)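 Erythrocytes infected with P. falciparum (0.3% parasitemia, 2.5% hematocrit) incubated with compounds 72 h at 37 C, 5% CO2. Lysis with saponin/Triton buffer containing SYBR Green I, overnight at room temperature in the dark; DNA fluorescence (485/535 nm) normalised to 0.29 uM artemisinin and DMSO.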

Assay [2] in a line: qHTS profiling of the MIPE4 collection as inhibitors of Plasmodium falciparum (DD2) proliferation (Rep 2) (AID 743346; call rule not given here). The following applies: P. falciparum Dd2 in erythrocytes, SYBR Green DNA, 72 h; at 28.5 µM (top of the series) unless noted. The essentials: as §1
Assay [3] is described as follows: qHTS profiling of the MIPE4 collection as inhibitors of Plasmodium falciparum (HB3) proliferation (AID 743347; call rule not given here;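 further: plate controls were DMSO vehicle wells for no effect and artemisinin wells for full effect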). The note with it: P. falciparum HB3 in erythrocytes, SYBR Green DNA, 72 h; at 28.5 µM (top of the series) unless noted. The gist of the method:
as §1

Assay [4] can be described thus: High-throughput drug toxicity screening in the BPDCN cell line Gen2.2 (AID 1224824; call rule not given here;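 further: cells exposed to compounds for 48 h before reading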). The following applies: Gen2.2 BPDCN cells; at 45.8 µM (top of the series) unless noted. The gist of the method:
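CellTiter-Glo luminescence after 48 h compound exposure of Gen2.2 cells; percent activity set with DMSO as 100% and bortezomib (9.2 uM final) as 0%. Cells seeded at 500 per well, RPMI + 10% FBS, 37 °C.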

Assay [5] is described as follows: High-throughput drug toxicity screening in the BPDCN cell line Cal-1 (AID 1224825; call rule not given here). The following applies: Cal-1 BPDCN cell viability, qHTS; at 45.8 µM (top of the series) unless noted. The essentials:
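500 Cal-1 cells/well, RPMI + glutamine + 10% FBS (phenol red-free); cpd added by pin tool; 48 h, 37C, 5% CO2; CTG 15 min RT, lumi read. Normalised: DMSO 100%, bortezomib 9.2 uM 0%.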

Assay [6] in a line: qHTS assay for measurement of the activity of small molecule inhibitors on Zika virus induced Caspase-3 activity in human iPSC derived neural progenitor cells (hNPCs) (AID 1224857). Further: nearly all actives have a fitted effect of over 65% in size. Further: potency means the concentration at half of the fitted maximal effect. The gist of the method:
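After overnight (16–20 h) culture at 350 cells/well, hNPCs get compound, then ZIKV 2 FFU/cell one hour later. Six hours on, Caspase-Glo 3/7 is added and luminescence measured.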

The nature of assay [7]: qHTS Screen of the MIPE 4.0 Collection Against Ewings Sarcoma (RDES) (AID 1259252). Further: nearly all actives have a fitted effect of over 35% in size. Further: potency means the concentration at half of the fitted maximal effect. The gist of the method:
(§2)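 CellTiter-Glo luminescence after 48 h compound exposure (titration) gave viability; percent activity used DMSO-treated cells as no inhibition and medium-only wells as full inhibition. Cells grown in RPMI/5% FBS, dosed 4 h post-seeding.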

The nature of assay [8]: qHTS Screen of the MIPE 4.0 Collection Against Ewings Sarcoma (TC71) (AID 1259253). Further: nearly all actives have a fitted effect of over 40% in size. Further: potency means the concentration at half of the fitted maximal effect. The essentials:
as §2

Assay [9] can be described thus: qHTS Screen of the MIPE 4.0 Collection Against Ewings Sarcoma (EW8) (AID 1259255). Further: nearly all actives have a fitted effect of over 35% in size. Further: potency means the concentration at half of the fitted maximal effect.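 On viability: 100% = DMSO-treated cells and 0% = medium-only wells without cells.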 The essentials: as §2
Assay [10] in a line: qHTS Screen of the MIPE 4.0 Collection Against Ewings Sarcoma (TC32) (AID 1259256). Further: nearly all actives have a fitted effect of over 45% in size. Further: potency means the concentration at half of the fitted maximal effect. The essentials:
as §2

A short description of assay [11]: P-glycoprotein substrates identified in KB-3-1 adenocarcinoma cell line, qHTS therapeutic library screen (AID 1346986). Further: nearly all actives have a fitted effect of over 60% in size. The gist of the method:
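Cells seeded 500/well in DMEM/10% FCS; compounds pinned in dose-response; 72 h incubation; CellTiter-Glo added, 5 min, luminescence. KB-8-5-11 run ±tariquidar to test reversal of P-gp resistance.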

The nature of assay [12]: qHTS assay to identify small molecule inhibitors of chordoma cells - UCH-1 (AID 1259355). Further: on the % scale 0 is the no-effect control and ±100 the full control effect; nearly all actives have a fitted effect of over 55% in size. The gist of the method: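 Seed 800 cells per well; incubate overnight at 37 C, 5% CO2. Add test compounds (15 concentrations), then the auranofin–topoisomerase-agent combination. Incubate 48hr, add CellTiter-Glo, wait 30min, read luminescence.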
Assay [13] can be described thus: qHTS assay to identify small molecule inhibitors of chordoma cells - UCH-2 (AID 1259356). Further: on the % scale 0 is the no-effect control and ±100 the full control effect.
The nature of assay [14]: qHTS assay for measurement of the activity of small molecule inhibitors on Zika virus induced Caspase-3 activity in human astrocytoma cells (AID 1224859).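 Further: plate controls were ZIKV-infected untreated cells for no effect and uninfected cells for full effect.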 The essentials: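 Inhibition of Zika-induced caspase-3/7 activity: SNB-19 cells, 1 h compound pretreatment, ZIKV 2 FFU/cell for 6 h at 37 C, Caspase-Glo luminescence read-out.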

Consider `Cc1cc(Cl)ccc1OCCCC(=O)NO`, for which the parasite growth remaining, % of DMSO control (lower = more inhibition) in assay [1] came out at 72.9%. Besides, in assay [2], the parasite growth, % of control (lower = inhibition) was 42.1%. Besides, the growth, % of control in assay [3] stood at 41.9%. Further, in [4], the cell viability, % of control (lower = more cytotoxic) amounted to 21.7%. Also, in assay [5], the viability (% of control) came to 3.6%. Further, the Potency result in assay [6] and in [11] was “inactive” throughout. Moreover, the Potency is 0.743 µM (active) in assay [7], 9.35 µM (active) in assay [8], 1.05 µM (active) in assay [9] and 11.8 µM (active) in [10].

Turning to `O=c1c(O)c(-c2ccc(O)cc2O)oc2cc(O)cc(O)c12`, the parasite growth remaining, % of DMSO control (lower = more inhibition) in [1] stood at 71%. Also, the parasite growth, % of control (lower = inhibition) in assay [2] was 111%. Also, the growth, % of control in assay [3] is 99.8%. Besides, the cell viability, % of control (lower = more cytotoxic) in [4] amounted to 74.1%. In addition, the viability (% of control) in assay [5] amounted to 84.9%. Further, the Potency entry in assay [6], in assay [7], in [8] and in assay [10] was “inactive” throughout.

On to `Oc1ccc(OCc2ccccc2)cc1`, for which, in assay [1], the parasite growth remaining, % of DMSO control (lower = more inhibition) was 123%. The parasite growth, % of control (lower = inhibition) in assay [2] turned out to be 83.5%. The growth, % of control in assay [3] is 89.5%. For the same compound, the cell viability, % of control (lower = more cytotoxic) in assay [4] came to 226%. For the same compound, the viability (% of control) in [5] is 18.2%. Moreover, the Potency result in assay [6] was “inactive and 11.8 µM (active)”; in assay [7], 2.35 µM (active); in [8] it was 9.35 µM (active); in assay [9], 4.18 µM (active); in [10], 4.18 µM (active). Moreover, the Potency result in [12], in assay [13] and in [11] was “inactive” throughout.

On to `CC1(C)CCC(C)(C)c2cc(NC(=O)c3ccc(C(=O)O)cc3)ccc21`, for which the parasite growth remaining, % of DMSO control (lower = more inhibition) in assay [1] was 86.1%. The parasite growth, % of control (lower = inhibition) in assay [2] was found to be 27%. Further, the growth, % of control in [3] was 49.3%. The cell viability, % of control (lower = more cytotoxic) in assay [4] came to 73.5%. Moreover, in [5], the viability (% of control) stood at 66%. The Potency entry in assay [6], in [12] and in assay [13] was “inactive” throughout. Also, the Potency in assay [7] was 23.5 µM (active); in assay [8], 18.7 µM (active).

In the case of `Cc1nccn1CC1CCc2c(c3ccccc3n2C)C1=O` (stereo not given), the parasite growth remaining, % of DMSO control (lower = more inhibition) in assay [1] was 80.4%. Further, the parasite growth, % of control (lower = inhibition) in assay [2] worked out at 40.2%. The compound also displayed a growth, % of control in assay [3] of 54.5%. The cell viability, % of control (lower = more cytotoxic) in [4] turned out to be 105%. For the same compound, in [5], the viability (% of control) came out at 92.7%. Further, the Potency result in assay [6], in [9] and in assay [11] was “inactive” throughout. Also, the Potency in [8] is 16.6 µM (active); in assay [10], 13.2 µM (active).

For `CN(C)CCCC1(c2ccc(F)cc2)OCc2cc(C#N)ccc21` (stereo not given), in [1], the parasite growth remaining, % of DMSO control (lower = more inhibition) was 63.7%. For the same compound, in assay [2], the parasite growth, % of control (lower = inhibition) is 45.5%. In assay [3], this compound gave a growth, % of control of 93%. Besides, in assay [4], the cell viability, % of control (lower = more cytotoxic) came out at 120%. Moreover, in [5], the viability (% of control) was found to be 99.6%. Besides, the Potency entry in assay [6] and in [9] was “inactive” each time. Besides, the values for the Potency in [8] and in assay [10] were 14.8 µM (active) and 16.6 µM (active), respectively.

Consider `O=C(CS(=O)Cc1ccco1)NCC=CCOc1cc(CN2CCCCC2)ccn1` (stereo not given), for which the parasite growth remaining, % of DMSO control (lower = more inhibition) in assay [1] is 95.7%. In addition, the parasite growth, % of control (lower = inhibition) in assay [2] amounted to 53.3%. For the same compound, the growth, % of control in assay [3] is 86.8%. Also, the viability (% of control) in assay [5] is 112%. Also, the Potency result in assay [6], in [14], in assay [7], in [8], in assay [9] and in assay [10] was “inactive” each time. For the same compound, the Potency entry in [12] and in [13] was “inactive” each time.

On to `C=CCc1cc(OC)c(O)c(C(=O)NCCO)c1`, for which the cell viability, % of control (lower = more cytotoxic) in assay [4] worked out at 134%. Besides, the viability (% of control) in assay [5] was found to be 128%. Also, the Potency entry in assay [6], in assay [9], in [12] and in assay [13] was “inactive” in each case.

With `O=C(NCCO[N+](=O)[O-])c1cccnc1`, the parasite growth remaining, % of DMSO control (lower = more inhibition) in assay [1] is 87%. Besides, the parasite growth, % of control (lower = inhibition) in [2] was determined as 118%. In addition, the growth, % of control in assay [3] was found to be 108%. The cell viability, % of control (lower = more cytotoxic) in [4] came to 178%. Also, the viability (% of control) in assay [5] came to 117%. For the same compound, the Potency result in assay [6], in [9], in [12], in assay [13] and in [11] was “inactive” in each case.
